# According to PubChem BioAssay AID588342 (National Center for Advancing Translational Sciences (NCATS), 2011):
# Screen size: about 360,000 compounds; about 25,000 (6.9%) were called active. Entries that show only a call come without a potency. Roughly 9% stayed inconclusive and do not appear here. This is one part of a sample in which actives are shown more often than they occur. Values without a mark were called inactive. Calls follow the shape of the dose curve; as a rule, active = well fitted inhibition curve with a large enough effect; inconclusive = small, poorly fitted or top-dose-only effect; inactive = flat fitted curve, though single readings scatter.
# Biological target: Luciferin 4-monooxygenase (Photinus pyralis) (UniProt P08659)
# Assay: qHTS profiling assay for firefly luciferase inhibitor/activator using purifed enzyme and Km concentrations of substrates (counterscreen for miR-21 project); also: nearly all actives have a fitted effect of over 55% in size
# Settings: purified FLuc, luminescence inhibition; series mostly up to 57.5 µM
# Outline: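 Biochemical qHTS of compounds, final roughly 60 µM downward over six points, against 10 nM purified firefly luciferase using Km concentrations of substrates (10 uM D-luciferin, 10 uM ATP) in Tris acetate pH 7.5 buffer; luminescence output.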
# Potency is read from the fitted curve at half-maximal effect.
# Luciferin 4-monooxygenase (Photinus pyralis), sequence (P08659 whole entry, looked up): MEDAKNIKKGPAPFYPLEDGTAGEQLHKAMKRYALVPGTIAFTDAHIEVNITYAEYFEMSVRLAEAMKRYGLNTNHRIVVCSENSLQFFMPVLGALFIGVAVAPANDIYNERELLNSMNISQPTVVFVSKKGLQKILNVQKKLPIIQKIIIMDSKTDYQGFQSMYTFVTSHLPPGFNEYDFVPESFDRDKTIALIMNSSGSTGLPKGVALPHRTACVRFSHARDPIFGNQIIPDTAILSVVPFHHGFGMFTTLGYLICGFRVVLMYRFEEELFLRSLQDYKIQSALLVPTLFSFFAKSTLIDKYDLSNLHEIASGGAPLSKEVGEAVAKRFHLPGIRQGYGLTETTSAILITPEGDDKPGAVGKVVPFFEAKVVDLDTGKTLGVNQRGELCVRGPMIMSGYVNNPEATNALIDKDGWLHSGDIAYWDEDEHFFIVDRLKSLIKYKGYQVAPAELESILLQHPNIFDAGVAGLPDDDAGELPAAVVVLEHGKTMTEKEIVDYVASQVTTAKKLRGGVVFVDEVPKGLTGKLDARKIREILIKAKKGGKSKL
SMILES,Potency,"activity change, negative = inhibition"
Cc1ccc(SCCC(=O)NCc2ccccn2)cc1,inactive,
CCC1=[N+]([O-])C(C)(/C(C)=N\O)N(O)C1(C)C (configuration not stated),inactive,
Cc1cc(S(=O)(=O)N2CCOCC2)ccc1OCC(=O)N1CCOCC1,inactive,
CCOc1ccccc1CNC(=O)c1ccc(-n2c(C)cc3c2CCC(C)C3)cc1 (configuration not stated),inactive,
COc1ccccc1C(=O)NCCC(=O)NC1=NCCS1,inactive,
NS(=O)(=O)c1ccc(Nc2nc(-c3ccccc3)cs2)cc1,21.3 µM (active),
Cc1ccc(Cn2c(=O)n(Cc3nc(-c4ccccc4)no3)c(=O)c3cc4c(cc32)OCO4)cc1,inactive,
O=C(CN(CC1CCCO1)C(=O)CNS(=O)(=O)c1ccc(F)cc1)NCc1ccco1 (configuration not stated),inactive,
CC1(C)CC(N2CCN(C(c3ccccc3)c3ccccc3)CC2)=CC(=[N+]2CCCCC2)C1,inactive,
N#CC(C#N)=CN=c1ccn(Cc2ccc(Cl)cc2Cl)cc1,inactive,
O=C(Nc1nncs1)c1cccc(S(=O)(=O)N2CCCCC2)c1,inactive,
CC1=CC(=C(C#N)c2nc3ccccc3s2)C=C(C)N1c1ccc(F)cc1F,1.35 µM (active),
CCOC(=O)C1(Cc2ccccc2C)CCCN(S(C)(=O)=O)C1 (configuration not stated),inactive,
Cc1cccc(-n2ncc(C(=O)N3CCc4ccccc4C3)c2C2CCN(C(=O)OC(C)(C)C)CC2)c1,inactive,
CCOc1ccccc1C(=O)NC1(C(F)(F)F)NC(=O)N(CCc2ccc(OC)c(OC)c2)C1=O (configuration not stated),inactive,
CCN1CCN(C(=O)CSc2ccc(C)cc2)CC1,inactive,
O=C(Nc1ccc(S(=O)(=O)Nc2nccs2)cc1)c1cccc(S(=O)(=O)N2CCOCC2)c1,inactive,
O=C(NCc1ccccn1)C1CCN(S(=O)(=O)c2ccc(Br)cc2)CC1,inactive,
COCCNC(=O)COc1ccccc1C,inactive,
COCCCNC(=O)COc1cc(C)c(Cl)c(C)c1,inactive,
CCC(=O)Nc1nc(OC)cc(OC)n1,inactive,
COc1ccc(C(=O)CCC(=O)Nc2cccnc2)c(OC)c1,inactive,
COC(=O)c1ccc(C2C(C(=O)Nc3ccccc3)=C(C)Nc3nc4ccccc4n32)cc1 (configuration not stated),inactive,
COc1ccccc1CN(C)C(=O)c1cc2ccccc2o1,inactive,
CCCCCCCCCCCCCCCC(=O)OC/C=C(C)/C=C/C=C(C)/C=C/C1=C(C)CCCC1(C)C,inactive,
COc1ccc(OCc2ccc(-c3nc4ccccc4c(=O)n3N)o2)cc1,12 µM (active),

SMILES,Potency,"activity change, negative = inhibition"
Clc1ccc(-c2nnc(SCc3nc4ccccc4s3)o2)cc1,19 µM (active),
COc1cc(C(C)=O)ccc1OC(=O)CN1C(=O)c2ccccc2C1=O,inactive,
O=C(Nc1ccc2nc(SCC(=O)N3CCCc4ccccc43)sc2c1)c1ccc(Cl)cc1,inactive,
Cc1ccc(-n2cnc3cc(C(=O)NCCC4=CCCCC4)ccc32)cc1Cl,inactive,
Cc1cc(=O)oc2cc(NC(=O)C(C)Oc3ccccc3)ccc12 (configuration not stated),inactive,
Cc1ccc(Cl)cc1N1CCN(C(=O)c2cn(C)c3ccc(S(=O)(=O)N(C)C4CCCCC4)cc3c2=O)CC1,inactive,
Nc1ccc(-c2nnc(-c3ccccc3)o2)cc1,19 µM (active),
O=C(Nc1ccccc1)c1ccccc1NC(=O)C(F)(F)F,inactive,
Cc1sc2ncn(CC(=O)NCCCC(=O)N(C)Cc3ccccc3)c(=O)c2c1C,inactive,
O=S(=O)(Nc1ccccc1)c1ccc(NS(=O)(=O)c2cccs2)cc1,inactive,
O=C(CSc1nnc(-c2ccncc2)n1-c1ccccc1)Nc1ccc(Cl)c(Cl)c1,inactive,
CCCC[C@]12Cc3cc(OC)c(OC)cc3C(O1)C1=C(CC3(CCCCC3)OC1=O)O2,,-0.0926% [at 11.5 µM]
O=c1oc(/C=C/c2ccccc2)nc2ccccc12,inactive,
COc1ccc(C(CNC(=O)c2cc3c(s2)CCCC3)N2CCOCC2)cc1 (configuration not stated),inactive,
CC(=O)c1ccc(N2CCN(CC(O)c3ccccc3)CC2)cc1 (configuration not stated),inactive,
CCCCCCNC(=O)CSc1nccn1Cc1ccccc1,inactive,
Cc1ccc(NC(=O)CN(C)C(=O)c2ccc(Br)o2)cc1,inactive,
COC(=O)c1cnc(N2CCN(c3ccccc3OC)CC2)c2ccccc12,inactive,
COc1ccc(CCN(C(=O)COc2ccccc2)c2nc(-c3ccccc3)cs2)cc1OC,inactive,
Cc1occc(=O)c1OCc1ccc(F)cc1,inactive,
COCc1cc(C)nc2sc(C(=O)NC3CCCCC3)c(N)c12,16.9 µM (active),
Cc1ccc2c(c1)N(C(=O)CCC(=O)N1CCc3ccccc3C1)CCO2,inactive,
O=C(C1CC1)N1CCc2cc(Br)cc(S(=O)(=O)N3CCN(c4ccccc4F)CC3)c21,inactive,
CC(=O)Nc1ccc(NC(=O)c2ccc3c(c2)C(=O)N(c2ccccc2C)C3=O)cc1,inactive,
CCN(CC)CCNC(=O)c1cc2c(=O)oc3ccc(C)cc3c2s1,inactive,
O.O.O.O=S(=O)([O-])OC[C@H]1O[C@@H](O[C@]2(COS(=O)(=O)[O-])O[C@H](OS(=O)(=O)[O-])[C@@H](OS(=O)(=O)[O-])[C@@H]2OS(=O)(=O)[O-])[C@H](OS(=O)(=O)[O-])[C@@H](OS(=O)(=O)[O-])[C@@H]1OS(=O)(=O)[O-].[Al],inactive,

SMILES,Potency,"activity change, negative = inhibition"
Cc1onc(-c2ccccc2Cl)c1C(=O)OCc1nnc(-c2ccccc2)o1,inactive,
CCC(=O)N1CCc2cc(CNS(=O)(=O)c3ccc(Br)s3)ccc21,inactive,
CCOc1ccccc1NC(=O)Cc1cccs1,inactive,
CCc1nc2c(cnn2-c2ccc(C)cc2)c(=O)n1-c1ccc(C)cc1,inactive,
COc1ccc(S(=O)(=O)NCC(=O)NCc2cc(=O)n(C)c(=O)n2C)cc1F,inactive,
CC(=O)c1ccc(OCCN2CCOCC2)cc1,inactive,
CC(=O)Oc1ccc(C(=O)Nc2nccs2)cc1,10.7 µM (active),
O=C(CC1N=C2c3ccccc3N=C(SCc3cccc(Cl)c3)N2C1=O)NCc1ccc2c(c1)OCO2 (configuration not stated),inactive,
CCc1cnc2c(c1SCC(=O)c1ccccc1)c(=O)n(C)c(=O)n2C,inactive,
CC(O)c1cccc(NC(=O)Cc2cccc3ccccc23)c1 (configuration not stated),inactive,
Cc1ccc(S(=O)(=O)NCCC(=O)NNC(=O)C2COc3ccccc3O2)cc1 (configuration not stated),inactive,
COc1ccc(/C=C/C(=O)Nc2ccc3c(c2)OCCO3)cc1OC,23.9 µM (active),
O=C(NNC(=O)C(O)c1ccccc1)NC1CCCCC1 (configuration not stated),inactive,
Cc1ccc(C)c(CNC(=O)c2cc3ccccn3n2)c1,inactive,
Cc1ccc(NC(=O)c2csc3c2CCCC3)cc1,4.26 µM (active),
CC(C)c1ccc(-c2nn[nH]n2)cc1,6.01 µM (active),
O=C(Nc1ccncc1)c1c(F)cccc1F,inactive,
CC1=Nc2cc(C(=O)N3CCC(C)CC3)ccc2Sc2ccc(Cl)cc21,inactive,
Oc1ccc(-c2nc3ccc(Cl)cn3c2Nc2ccc3c(c2)OCO3)cc1,inactive,
CCN(C(=O)CSc1nnc(C)n2c1cc1occc12)c1ccccc1,inactive,
COc1cccc(NCCC(=O)c2cccc([N+](=O)[O-])c2)c1,15.1 µM (active),
COc1cccc(/C=N\NC(=O)C2=NNC(=O)C2C)c1O (configuration not stated),6.01 µM (active),
COc1cccc(CNC(=O)c2cc(=O)[nH]c3ccc(S(=O)(=O)N4CCCCC4)cc23)c1,inactive,
O=C(COc1ccc2oc3c(c2c1)CCCC3)Nc1ccccn1,1.07 µM (active),
Cc1cccc(NC(=O)c2sc3nc(N4CCOCC4)c4c(c3c2N)CCCC4)c1,inactive,
NC(=O)COc1ccc(C23CC4CC(CC(C4)C2)C3)cc1,12 µM (active),

SMILES,Potency,"activity change, negative = inhibition"
Cc1cc(CO)nn1-c1ccc([N+](=O)[O-])cc1,inactive,
CNS(=O)(=O)c1ccc(C(=O)NCC(=O)NCCc2ccc3c(c2)OCCO3)cc1,inactive,
O=C1N/C(=N\N=C\c2ccco2)SC1Cc1ccc(F)cc1 (configuration not stated),inactive,
O=C(NCCCN1CCOCC1)c1cc(-c2cccc(O)c2)on1,inactive,
Cc1ccc(Nc2nc(N3CCOCC3)nc(N3CCOCC3)n2)cc1Cl,inactive,
CCCc1cc(=O)oc2c(C)c(OCC(=O)Nc3ccccn3)ccc12,1.69 µM (active),
COc1ccc(-n2nnc(-c3nsc(NC(=O)c4ccc(C)c(C)c4)n3)c2C)cc1Cl,inactive,
Cc1c(Cl)cccc1NC(=O)Nc1ccc(C(=O)N2CCCC2)cc1,5.36 µM (active),
O=C(CCNS(=O)(=O)c1ccccc1)NCCSc1ccc(Br)cc1,inactive,
Cc1ccc(S(=O)(=O)CCC(=O)OCC(=O)N(C)C2CCS(=O)(=O)C2)cc1 (configuration not stated),inactive,
Cc1ccnc(N2CCCC(C(=O)NC3CC3)C2)n1 (configuration not stated),inactive,
O=C(NCc1ccccc1)C(=O)NCC1OCCN1S(=O)(=O)c1ccc(Br)cc1 (configuration not stated),inactive,
O=C(CNS(=O)(=O)c1ccc2c(c1)OCCCO2)N1CCN(c2ccc(F)cc2)CC1,inactive,
Cc1c(Cl)cccc1NC(=O)CCS(=O)(=O)c1ccc2c(c1)oc(=O)n2C,inactive,
CN(Cc1ccccc1)C(=O)c1cn(C)c2ccc(S(=O)(=O)N3CCCCC3)cc2c1=O,inactive,
NC1=NC(=O)S/C1=C\c1ccc(O)cc1,inactive,
Cc1ccccc1-n1nc(C)c2c1N=C1C(Cl)=CC(Cl)=CN1C2c1ccc(C(=O)O)cc1 (configuration not stated),inactive,
CCN1CCN(c2nc(Nc3cccc(F)c3)nc(N)c2[N+](=O)[O-])CC1,inactive,
COc1cccc(C(=O)N(Cc2cccc(Cl)c2)Cc2ccco2)c1,inactive,
CCOc1ccc(C(O)Cc2nc3ccccc3n2C)cc1 (configuration not stated),inactive,
COc1ccc(Cn2c(=O)c3oc4ccccc4c3n(CC(=O)Nc3ccc(F)cc3F)c2=O)cc1,inactive,
CCOC(=O)c1c(C)[nH]c(C2=NNC(=NC(C)COC)SC2)c1C (configuration not stated),8.49 µM (active),
Cc1ccc(C(=O)Nc2ccc(OCc3cc(=O)n4c5c(sc4n3)CCCC5)cc2)cc1,inactive,
Cc1noc(C)c1/C=N/Nc1ccc2ccccc2n1,1.69 µM (active),
